Results reported in ChEMBL document CHEMBL3433997, “St. Jude Leishmania screening dataset” (2016).

Assays:
Format in all cases: functional
[1] = biological target: Solute carrier family 2, facilitated glucose transporter member 1 (Homo sapiens) (UniProt P11166); test: ST_JUDE_LEISH: Cytotoxicity at 2uM final concentration against transgenic Leishmania Mexicana promastigotes LmGLUT1 that are glucose transport deficient and complemented with the human glucose transporter GLUT1. Activity is measured by DNA content using SYBR green in vitro
[2] = biological target: Hexose transporter 1 (Plasmodium falciparum) (UniProt O97467); test: ST_JUDE_LEISH: Cytotoxicity at 2uM final concentration against transgenic Leishmania Mexicana promastigotes LmPfHT that are glucose transport deficient and complemented with the Plasmodium falciparum hexose transporter. Activity is measured by DNA content using SYBR green in vitro
[3] = biological target: Glucose transporter (Leishmania mexicana) (UniProt O61059); test: ST_JUDE_LEISH: Cytotoxicity at 2uM final concentration against transgenic Leishmania Mexicana promastigotes LmGT2 that are glucose transport deficient and complemented with the L. Mexicana glucose transporter 2. Activity is measured by DNA content using SYBR green in vitro

Chain of Solute carrier family 2, facilitated glucose transporter member 1 (Homo sapiens) (P11166 whole entry): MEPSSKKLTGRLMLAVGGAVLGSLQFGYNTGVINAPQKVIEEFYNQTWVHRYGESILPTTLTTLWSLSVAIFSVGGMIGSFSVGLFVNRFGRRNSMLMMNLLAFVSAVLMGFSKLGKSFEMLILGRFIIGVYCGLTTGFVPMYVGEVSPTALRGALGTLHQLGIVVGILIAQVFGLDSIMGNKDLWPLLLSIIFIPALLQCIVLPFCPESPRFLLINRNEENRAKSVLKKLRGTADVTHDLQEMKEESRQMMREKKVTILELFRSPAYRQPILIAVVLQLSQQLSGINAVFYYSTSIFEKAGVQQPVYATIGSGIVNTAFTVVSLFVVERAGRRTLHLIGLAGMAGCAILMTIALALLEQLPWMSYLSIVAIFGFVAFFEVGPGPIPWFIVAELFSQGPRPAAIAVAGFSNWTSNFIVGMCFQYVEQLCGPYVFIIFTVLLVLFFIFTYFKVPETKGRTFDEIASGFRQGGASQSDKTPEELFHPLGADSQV

| SMILES | inhibition [1] | inhibition [2] | inhibition [3] |
| --- | --- | --- | --- |
| O=C(Nc1cc(C(F)(F)F)ccc1Cl)c1ccc(Cn2cc(Br)cn2)cc1 | 1.23% | 0.15% | -9.62% |
| CN1CCC(N2CCN(Cc3ccc(-c4ccc(-c5nc6ccccc6[nH]5)s4)cc3)CC2)CC1 | 8.42% | 8.75% | 5.9% |
| Cc1ccc2[nH]c(-c3cc(-c4cccc(CCN5CCOCC5)c4)cnc3N)nc2c1 | 4.66% | 5.93% | 1.19% |
| CCCCc1cc(NC2CCN(C)CC2)nc(Nc2ccccc2)n1 | 10.5% | 8.07% | 8.76% |
| CC1(C)NC(N)=NC(=N)N1OCCCOc1cc(Cl)cc(Cl)c1 | 4.4% | 7.49% | 2.47% |
| O=C(Nc1ccc(-c2ccc(-c3nc4ccccc4[nH]3)s2)cc1)Nc1ccc(F)c(F)c1F | 0.57% | -1.5% | -0.77% |
| CC(C)(C)C1CC(=O)CC2C(=O)N(c3ccc(Br)cc3)C(=O)C21 (stereo not drawn) | 2.94% | 0.44% | -1.64% |
| COCCNCc1ccc(-c2cccc(CNc3ccc(OC)cc3)c2)cc1 | 11.3% | 8.16% | 5.16% |
| O=C(NCC1CCN(Cc2ccc3c(c2)OCCO3)C1)c1cc(-c2cccc(C(F)(F)F)c2)cs1 (stereo not drawn) | -2.67% | -0.91% | 2.27% |
| O=C(CCc1ccccc1)NC(c1ccc(Cl)cc1)c1ccc2cccnc2c1O (stereo not drawn) | -0.41% | 1.91% | 3.42% |
| COc1cc(CNCCCNc2cc(=O)c3ccccc3[nH]2)c2c(c1)C(C)CN2C(=O)OC(C)(C)C (stereo not drawn) | 9.27% | 10.7% | 4.19% |
| Cc1nnc2c(NC(=O)NC3CCCC3)cc3ccc(-c4cccc(CN5CCN(C)CC5)c4)cc3n12 | 6.21% | 6.49% | 5.53% |
| CCCCOc1c(CNCCCCCCNCc2ccc3ccccc3c2OCCCC)ccc2ccccc12 | 99.5% | 49.1% | 85.2% |
| Cc1cc(NCCC(=O)Nc2ccccc2)nc(NCCOc2ccccc2)n1 | -0.01% | -0.67% | -1.58% |
| Cc1ccc(CN2CCN(Cc3cccc(NC(=O)c4ccc5ccccc5c4)c3)CC2)cc1C | 1.24% | 1.87% | 4.04% |
| O=C(NCC1CCC(C(=O)NC2CCCc3ccccc32)CC1)c1ccc(O)c(-c2ccc(Cl)c(Cl)c2)c1 (stereo not drawn) | 3.42% | 2.81% | 4.27% |
| CCc1cn2c3c(cc(C(=O)N[C@@H](Cc4cccc(F)c4)[C@H](O)CNC4CCOCC4)cc13)N(C)S(=O)(=O)CC2 | -0.16% | 0.52% | 1.47% |
| O=C(/C=C/c1ccc(Cl)c(Cl)c1)NCCCCCN1CCC(NC(=O)Nc2cc(F)ccc2F)CC1 | 2.34% | 2.81% | 6.16% |
| CN1CCN(c2ccnc3cc4c(cc23)N(C(=O)Nc2ccc3c(c2)CCCC3=O)CC4)CC1 | 1.37% | 1.56% | 0.75% |
| COc1cc2nc(NCCc3ccccc3)nc(NCc3cc(C)no3)c2cc1OC | 4.85% | 4.61% | 2.42% |
| O=C(c1cc(-c2ccco2)n[nH]1)N1CCN(S(=O)(=O)c2ccc(Br)cc2)CC1 | 10.8% | 10.2% | 7.48% |
| CCCC[C@@H](C(=O)NCCc1ccc(Cl)cc1)N1C(=O)CCC1C(=O)Nc1ccc(Cl)c(Cl)c1 (stereo partly drawn) | -0.33% | 2.4% | 0.19% |
| COCCn1c(-c2cccc(Cl)c2)nn(-c2ccc([N+](=O)[O-])cc2Cl)c1=S | 4.03% | 6.65% | 7.62% |
| O=C(Nc1cc(C(F)(F)F)cc(C(F)(F)F)c1)c1cc(C(F)(F)F)cc(C(F)(F)F)c1 | 0.3% | -0.43% | 1.06% |

| SMILES | inhibition [1] | inhibition [2] | inhibition [3] |
| --- | --- | --- | --- |
| O=C(/C=C/c1ccc(Cl)c(Cl)c1)NCCCCCN1CCC(NC(=S)Nc2cccc(Cl)c2)CC1 | 2.06% | 0.6% | -0.54% |
| CNC(=O)c1ccccc1Nc1cc(Nc2cc(OC)ccn2)ncc1Cl | 5.77% | 7.66% | 6.6% |
| CCCCCC(C)N/C(=N/c1ccccc1Br)Nc1ccc([N+](=O)[O-])cc1O (stereo not drawn) | 1.52% | 1.7% | 0.95% |
| COc1ccc(Cn2c(SCc3ccc(C)cc3)nc3cc(OC)c(OC)cc3c2=N)cc1Cl | -0.1% | -4.17% | -2.37% |
| c1cc(CN2CCN(c3ccncc3)CC2)cc(-c2cccc(-c3nc4ccccc4[nH]3)c2)c1 | 2.65% | 2.34% | 1.32% |
| CC(C)COc1ccc(Cl)cc1Cc1ccc(-c2nc3ccc(C(F)(F)F)cc3[nH]2)o1 | 0.04% | 0.46% | 2.13% |
| Cc1nc(N/C=C/c2ccc(O)cc2)cc(N2CCCC2)n1 | 8.44% | 6.81% | 7.13% |
| COc1cccc(NC(=O)Nc2c(-c3cccc(C(F)(F)F)c3)c(C(F)(F)F)nn2C)c1 | 0.7% | 1.76% | 0.37% |
| Cc1ccnc2nc(C(=O)Nc3cc(Cl)ccc3N3CCOCC3)nn12 | 5.13% | 5.74% | 5.36% |
| O=C(N[C@@H](CC1CCCCC1)C(=O)NCc1cccc(C(F)(F)F)c1)c1ccc(O)c(-c2ccc(Cl)c(Cl)c2)c1 | 1.91% | 1.58% | 1.16% |
| Cc1cccc2nc(-c3ccc(-c4ccc(NC(=O)Nc5ccsc5)cc4)s3)[nH]c12 | 5.12% | 5.23% | 4.39% |
| CCCC(=O)c1cnc2cc(O)ccc2c1Nc1ccccc1C | 6.19% | 6.97% | 0.57% |
| O=C(Nc1cccc(CN2CCCN(Cc3ncc[nH]3)CC2)c1)c1ccc(Cl)c(Cl)c1 | 2.9% | 3.94% | 5.79% |
| Oc1c(C(Nc2ccccn2)c2ccc(Cl)cc2Cl)ccc2cccnc12 (stereo not drawn) | 3.22% | 5.81% | 0.74% |
| O=C(Nc1ccc(N2CCNCC2)nc1)c1oc(-c2ccccc2)nc1C(F)(F)F | 2.9% | 3.6% | 0.32% |
| CSc1c(CNCCCNc2cc(=O)c3ccccc3[nH]2)[nH]c2ccccc12 | 5.89% | 4.28% | 4.96% |
| COc1cccc(C(=O)Nc2sc3c(c2C(N)=O)CCCC3)c1OC | 0.25% | 8.04% | 12.7% |
| O=S(=O)(c1ccc(OCc2ccc(Cl)cc2)cc1)c1cc2c(cc1O)CCN(C1CCC1)CC2 | 2.05% | 1.15% | 1.15% |
| CO/C(=C\C=C\c1cc2cc(Cl)c(Cl)cc2[nH]1)C(=O)NCCCNC12CC3CC(CC(C3)C1)C2 | 3.15% | 1.55% | 0.89% |
| CN(C)CCN(Cc1ccccc1-c1ccc(CNCCc2ccccc2)cc1)C(=O)c1ccccc1 | 3.46% | 2.83% | 3.1% |
| O=C(/C=C/c1ccccc1Cl)Nc1ccc(Br)c(OCCN2CCN(CCN3CCCC3)CC2)c1 | 4.13% | 3.71% | 4.6% |
| O=C(N[C@@H](CC1CCCCC1)C(=O)NCc1cccc2ccccc12)c1ccc(O)c(-c2ccc(Cl)c(Cl)c2)c1 | 2.54% | 2.25% | 2.22% |
| CCOc1ccc(-c2nc(NC(=O)CS(=O)(=O)c3ccccc3)sc2C)cc1 | 2.75% | 2.62% | 1.8% |
| O=C(NC1CCN(Cc2ccsc2)CC1)c1ccc(-c2cccc(C(F)(F)F)c2)s1 | 8.18% | 9.07% | 0.59% |

| SMILES | inhibition [1] | inhibition [2] | inhibition [3] |
| --- | --- | --- | --- |
| CC1CCCC(NC(=O)CCOc2ccccc2)C1 (stereo not drawn) | 7.23% | 6.34% | 6.88% |
| COc1ccc2nccc([C@@H](O)CN3CCC(NCc4ccc(OC)c(NC=O)c4)CC3)c2c1 | 3.28% | 4.05% | 2.18% |
| CN(C)CCOc1ccc(-n2c(-c3nonc3N)nc3cncc(-c4ccc(F)cc4)c32)cc1 | 3.17% | 3.94% | 2.52% |
| COc1ccccc1N1CCN(c2cccc(F)c2C#N)CC1 | 8.24% | 6.93% | 6.12% |
| CC[C@H](NC(=O)c1c(N)c(-c2sccc2Cl)nc2ccccc12)c1ccccc1 | 3.8% | 0.64% | 1.74% |
| Cc1noc(C)c1-c1ccc2c(Nc3ccc(C#N)cc3)c(C(N)=O)cnc2c1 | 4.95% | 4.62% | 5% |
| Cc1cc(=O)c(-c2ccc(OCc3ccc(OC(F)(F)F)cc3)cc2)c(C)[nH]1 | 7.02% | 4.41% | 2.08% |
| CN(C)Cc1ccc(-c2cccc(Nc3nccc(NCC(O)c4ccccc4)n3)c2)cc1 (stereo not drawn) | 0.75% | 1.38% | 0.25% |
| O=C(Nc1cccc(-c2csc(NC(=O)c3ccc4ccccc4c3)n2)c1)c1ccc2ccccc2c1 | 1.53% | 1.22% | 0.66% |
| Cc1cc(NC(=O)c2cc(S(=O)(=O)N3CCCCC3)ccc2C)no1 | 4.25% | 4.4% | 2.15% |
| O=C(Nc1cccc(CN2CCCN(CC3CCCCC3)CC2)c1)c1ccc(Cl)c(Cl)c1 | 12.1% | 12.2% | 10.5% |
| C=C(C)CSc1nc2c(c(=O)n1Cc1ccco1)C1(CCCCC1)Cc1ccccc1-2 | 3.67% | 3.16% | 4.72% |
| Nc1cc(-c2cccc(Cl)c2)nn1-c1ccnc2cc(Cl)ccc12 | -0.77% | -0.13% | -4.37% |
| CC(C)OC(=O)c1ccc(NC(=O)N[C@@H](Cc2ccc(O)cc2)C(=O)NC2CCC(CCN3C4CCC3c3ccccc34)CC2)cc1 (stereo partly drawn) | 3.08% | 2.7% | 2.46% |
| Cc1cccc2nc(-c3cccc(-c4ccc(NC(=O)c5ccncc5)cc4)c3)[nH]c12 | 2.81% | 2.24% | 2% |
| O=C(Nc1ccccc1)Nc1ccc(-c2cccc(-c3nc4cc(C(F)(F)F)ccc4[nH]3)c2)cc1 | 4.44% | 0.5% | 2.05% |
| CNS(=O)(=O)c1ccc(NC(=O)c2cc(-c3cccnc3)nc3ccc(Br)cc23)cc1 | 2.58% | 2.73% | 3.77% |
| CN(Cc1ccc(NC(=O)CCC2CCN(C(=O)/C=C/c3ccc(Cl)c(Cl)c3)CC2)cc1)C1CCOCC1 | 4.84% | 5.1% | -1.91% |
| COc1cc(OC)cc(C(=O)N2CCOC(CCN3CCC(c4ccccc4)CC3)(c3ccc(Cl)c(Cl)c3)C2)c1 (stereo not drawn) | 0.22% | -0.92% | -1.58% |
| NC(=O)c1cccc(C(=O)Nc2cccc(-c3cccc(-c4nc5cc(F)ccc5[nH]4)c3)c2)c1 | -0.39% | 0.68% | -0.72% |
| Cc1cc(Cl)ccc1N(Cc1ccccc1)c1ccnc(Cl)n1 | 1.11% | 1.68% | 0.11% |
| COc1cc(OC)c(NC(=O)Nc2ccnc3ccccc23)cc1Cl | 9.23% | 8.9% | 5.83% |
| CC(C)(C)NC(=O)C(c1ccc(F)cc1)N(C(=O)c1ccc(CN2CCOCC2)o1)c1ccc(C2CCCCC2)cc1 (stereo not drawn) | 2.43% | 2.31% | 0.51% |
